Experimental data reported in PubChem BioAssay (Tox21).
Inconclusive results are not listed. Calls of active or inactive are those of the source. Unless noted, calls follow the shape of the dose curve; as a rule, active = well fitted curve in the direction sought with a large enough effect in the repeat runs; inconclusive = weak or mixed curves; inactive = no such curve, though single readings can be large; an effect the other way counts as inactive or inconclusive.

Experiments:
[1] = qHTS assay for small molecule agonists of the p53 signaling pathway (AID 651631; calls by dose curve; also: nearly all actives have a fitted effect of over 15% in size); conditions: HCT-116 p53RE-bla reporter, beta-lactamase FRET ratio, 16 h; series mostly up to 73.3 µM
In short: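 HCT-116 cells carrying a beta-lactamase reporter under p53 response elements were dosed with compound for 16 h at 37 °C. LiveBLAzer B/G FRET substrate was then added for 2 h at room temperature, and fluorescence intensity was read to detect pathway agonism.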

[2] = qHTS assay for small molecule agonists of the p53 signaling pathway - cell viability (AID 651633; calls by dose curve; also: nearly all actives have a fitted effect of over 30% in size); conditions: p53RE-bla HCT-116 viability, ATP luminescence, 16 h; series mostly up to 83.3 µM
In short: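 p53RE-bla cells were treated with compound for 16 hours at 37 C. Cytotoxicity was then measured as CellTiter-Glo luminescence after 30 min at room temperature.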

[3] = qHTS assay for small molecules that induce genotoxicity in human embryonic kidney cells expressing luciferase-tagged ATAD5 - cell viability (AID 651634; calls by dose curve; also: nearly all actives have a fitted effect of over 25% in size); conditions: HEK293T ATAD5-luc cells viability, CellTiter-Fluor, 15.5 h; series mostly up to 83.3 µM
In short: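 Here HEK293T cells with the ATAD5 luciferase reporter are incubated with test compounds for 15.5 hr, and cytotoxicity is then gauged by measuring protease activity in live cells using fluorescence.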

[4] = qHTS assay for small molecule disruptors of the mitochondrial membrane potential - cell viability (AID 720634; calls by dose curve;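 also: human HepG2 liver cancer cells; nearly all actives have a fitted effect of over 20% in size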); conditions: HepG2 viability, ATP luminescence (CellTiter-Glo), 1 h; series mostly up to 83.2 µM
In short: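 Viability of HepG2 cells is scored from ATP content by luminescence; cells are exposed to compound for 1 hr at 37 C and 5% CO2, then dosed with m-MPI dye before the CellTiter-Glo reagent.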

[5] = qHTS assay for small molecule disruptors of the mitochondrial membrane potential (AID 720635); conditions: HepG2 mitochondrial membrane potential, Mito-MPS dye ratio; series mostly up to 83.2 µM; also: potency is read from the fitted curve at half-maximal effect
In short: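 HepG2 cells exposed to compound 1 hr at 37C, then Mito-MPS dye 30 min. Ratio read of aggregate (540/590 nm) versus monomer (490/535 nm) fluorescence.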

[6] = qHTS assay to test for compound auto fluorescence at 590 nm (red) in HepG2 cells (AID 720674); conditions: HepG2 autofluorescence, red 540/590 nm, 1 h; series mostly up to 91.3 µM
In short: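 HepG2 cells, 2,000 per well in MEM with 10% FBS, attached overnight at 37 C, then got 23 nL compound or DMSO. After 1 hr at 37 C, 5% CO2, red fluorescence was read at 540/590 nm against Rose Bengal sodium as reference.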

[7] = qHTS assay to test for compound auto fluorescence at 460 nm (blue) in HEK293 cells (AID 720678); conditions: blue autofluorescence 405/460 nm; series mostly up to 91.3 µM
In short: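 After cell attachment (4-5 hr, 37C), compounds were pinned onto HEK293 monolayers in 10% dialyzed FBS medium. The blue channel (405/460 nm) was read following overnight culture. Equivalency was calculated against triamterene.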

[8] = qHTS assay to test for compound auto fluorescence at 590 nm (red) in HEK293 cells (AID 720679); conditions: red autofluorescence 540/590 nm; series mostly up to 91.3 µM
In short: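 Plates of HEK293 cells (10% dialyzed FBS) are treated with 23 nL compound or DMSO vehicle after a 4-5 hr attachment period, incubated overnight at 37C, and read for red fluorescence at 540/590nm.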

[9] = qHTS assay to test for compound auto fluorescence at 535 nm (green) in HepG2 cells (AID 720675); conditions: green autofluorescence 485/535 nm, 1 h; series mostly up to 91.3 µM
[10] = qHTS assay for small molecules that induce genotoxicity in human embryonic kidney cells expressing luciferase-tagged ATAD5 (AID 651632); conditions: HEK293T ATAD5-luciferase induction, 16 h; series mostly up to 83.3 µM; also: nearly all actives have a fitted effect of over 15% in size; also: potency is read from the fitted curve at half-maximal effect
In short: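 DMSO vehicle served as the control. HEK293T reporter cells, 16 hr at 37C, then 30 min Amplite at room temperature; ATAD5 induction is measured as luciferase activity.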
% is scaled to controls: 0 for no effect and ±100 for the full control effect.

C=CC(C)(CCC=C(C)C)OC(=O)C(C)C (stereo unspecified)
inactive: Potency [1] | outcome [2] | outcome [3] | outcome [4] | Potency [5] | outcome [6] | outcome [7] | outcome [8]

Cc1cc(O)c(Cl)cc1C
inactive: Potency [1] | outcome [2] | outcome [3] | outcome [4] | outcome [6] | outcome [9] | outcome [7] | outcome [8]

CC(=O)OC/C=C(/C)CCC=C(C)C
inactive: Potency [10] | outcome [2] | outcome [3] | outcome [4] | Potency [5] | outcome [6] | outcome [9] | outcome [7] | outcome [8]

CC(C)(C)c1ccc(N)cc1
inactive: Potency [10] | outcome [2] | outcome [3] | outcome [4] | Potency [5] | outcome [6] | outcome [9] | outcome [7] | outcome [8]

O=C(O)/C=C(\CC(=O)O)C(=O)O
inactive: Potency [10] | outcome [2] | outcome [3] | outcome [4] | Potency [5] | outcome [6] | outcome [9] | outcome [7] | outcome [8]

N#Cc1ccccc1C#N
inactive: Potency [10] | outcome [2] | outcome [3] | outcome [4] | Potency [5] | outcome [6] | outcome [9] | outcome [7] | outcome [8]

CCCCCCC(=O)c1ccccc1
inactive: Potency [10] | outcome [2] | outcome [3] | outcome [4] | Potency [5] | outcome [6] | outcome [9] | outcome [7] | outcome [8]

O=C(O)CCCCCCCCCC(=O)O
inactive: Potency [1] | outcome [2] | outcome [3] | outcome [4] | outcome [6] | outcome [7] | outcome [8]

Cc1cc(C)c(C)c(C)c1
inactive: Potency [1] | outcome [2] | outcome [3] | outcome [4] | outcome [6] | outcome [9] | outcome [7] | outcome [8]

C/C(=N\O)c1ccc(OCC(=O)N2CCCCC2)cc1
inactive: outcome [2] | outcome [3] | outcome [4] | Potency [5] | outcome [6] | outcome [9] | outcome [7] | outcome [8]
active: Potency [10] 23.7 µM

CC(C)C[P+](C)(CC(C)C)CC(C)C
inactive: Potency [1] | outcome [2] | outcome [3] | outcome [4] | outcome [6] | outcome [9] | outcome [7] | outcome [8]

CCOc1ccccc1OCCN[C@H](C)Cc1ccc(OC)c(S(N)(=O)=O)c1
active: Potency [5] 24.8 µM
inactive: Potency [10] | outcome [2] | outcome [3] | outcome [4] | outcome [6] | outcome [9] | outcome [7] | outcome [8]

NS(=O)(=O)c1cc2c(cc1C(F)(F)F)NCNS2(=O)=O
inactive: Potency [10] | outcome [2] | outcome [3] | outcome [4] | Potency [5] | fluorescence, relative to Rose Bengal [6] 0.362% [at 18.6 µM] | fluorescence, % of fluorescein control [9] -0.0771% [at 18.6 µM] | fluorescence, % of triamterene [7] -0.352% [at 18.6 µM] | fluorescence, % of fluorescent control [8] -0.333% [at 18.6 µM]

C=C(C)C(=O)OCCOC1CC2CC1C1C=CCC21 (stereo unspecified)
inactive: Potency [1] | outcome [2] | outcome [3] | outcome [4] | outcome [6] | outcome [9] | outcome [7] | outcome [8]

COCc1nnc(-c2ccc[n+]([O-])c2)n1-c1c(Cl)c(Cl)cc2[nH]c(=O)c(=O)[nH]c12
inactive: Potency [10] | outcome [2] | outcome [3] | outcome [4] | Potency [5] | outcome [6] | outcome [9] | outcome [7] | outcome [8]

Nc1nc(Cl)cc(Cl)n1
inactive: Potency [10] | outcome [2] | outcome [3] | outcome [4] | Potency [5] | outcome [6] | outcome [9] | outcome [7] | outcome [8]

CCCCCCCCCCCCCCBr
inactive: Potency [10] | outcome [2] | outcome [3] | outcome [4] | Potency [5] | outcome [6] | outcome [9] | outcome [7] | outcome [8]
